Laboratory results published in PubChem BioAssay (NCI).
About 83,000 compounds went through this panel and 20% of them were active in at least one assay; those are over-represented in the sample as a whole.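 Testing used 96-well plates and a 48-hour single-concentration exposure. Example: -40 means 40% of the starting cells died.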 Calls of active or inactive are those of the source. Rule for the calls: active = growth percent below 10; inactive = the rest.

What follows are compounds tested on MDA-MB-468 breast (assay: NCI-60 one-dose screen, 48 h (100 = growth as untreated, 0 = no growth, -100 = all killed)). Conditions: 10 µM unless noted.

Compound | growth
CC/C=C\C/C=C\C[C@H](O)C/C=C1/C(=O)C=C[C@H]1C/C=C\CCC(=O)OC | 28.3% [8.25 µM] (inactive)
O=[N+]([O-])c1ccc(N/N=C/C2CCCCCC2)c([N+](=O)[O-])c1 | 86.4% (inactive)
Cc1cccc(C)c1Nc1nnc(-c2ccc(F)cc2)o1 | 102% (inactive)
CCn1cnc(C[C@H](NC(=O)[C@H](CCCCNC(=O)Nc2cc(C(F)(F)F)cc(C(F)(F)F)c2)NC(=O)Nc2cc(C(F)(F)F)cc(C(F)(F)F)c2)C(=O)OC)c1 | -21% [100 µM] (active)
C=C(C)[C@@H]1CC[C@]2(c3ncc(C)o3)CC[C@]3(C)[C@H](CC[C@@H]4[C@@](C)(CCC#N)[C@H](C(=C)C)CC[C@]43C)[C@@H]12 | -63% [100 µM] (active)
O=C(O)CC1CCN(c2ccc3nnc(Cl)n3n2)CC1 | 101% (inactive)
O=c1cc(NC2CCN(CCCc3ccccc3)CC2)c2cc(Cl)ccc2o1 | -13.1% (active)
CCn1c(SCCc2ccccc2)nnc1-c1nn(-c2ccc(Cl)cc2Cl)c(-c2ccc(Cl)cc2)c1C | 45.9% (inactive)
CCNC(=O)Oc1ccc(/C(=C(/C)Cc2ccc(OC)cc2)c2ccc(OCCN3CCCC3)cc2)cc1 | 61.9% (inactive)
COc1cccc(/C=C/C(=O)c2cc3c(N)c(C(=O)Nc4ccccc4C)sc3nc2C)c1 | 16.7% (inactive)
COc1ccc(S(=O)(=O)N2CC3(COC3)C2)cc1NC(=O)c1[nH]c(C)c2c1CCCCC2=O | 22.2% (inactive)
CC(C)(C)c1ccc(S(=O)(=O)N[C@H]2CC[C@H]3[C@@H]4CCc5cc(OS(=O)(=O)O)ccc5[C@H]4CC[C@]23C)cc1 | 58.6% (inactive)
Cn1cc(-c2nn3cc(-c4ccncc4)nc3s2)c2cc(Br)ccc21 | 74.9% (inactive)
C1CCC(N2CN3c4nonc4N4CN(C5CCCCC5)CN5c6nonc6N(C2)C3C45)CC1 (stereo not given) | 99.5% (inactive)
CCCNC(=O)Oc1ccc(/C(=C(\C)c2ccccc2)c2ccc(OCCCN(C)C)cc2)cc1 | 83.4% (inactive)
CCOC(=O)C1=C(C)N2C(=NC3=C(CCCC/C3=C\c3ccccc3)C2c2ccccc2)S1 (stereo not given) | 103% (inactive)
CN1C(=O)N(C)C2C1NN=c1s/c(=C\c3ccccc3)c(=O)n12 (stereo not given) | 23.8% (inactive)
O=S(=O)(Oc1ccc(-c2ccc3sccc3c2)cc1)c1ccccc1 | 85.2% (inactive)
O=c1c2c(c3ccccc3n1-c1ccccc1)NC(=S)NC2c1ccccc1 (stereo not given) | 74.4% (inactive)
CC/C=C/[C@@H]1C=C[C@@H]2CCC[C@H]2[C@@H]1CC[C@H](O)[C@H](C)N | -76.6% (active)

Compound | growth
CCCNc1nc(N(C)O)nc(N(C)O)n1 | 21.5% (inactive)
O=C(C=P(c1ccccc1)(c1ccccc1)c1ccccc1)c1ccc(Br)cc1 | 92% (inactive)
CN1CCN(CCCOC(=O)c2c3c(n4ccccc24)C(=O)c2ncccc2C3=O)CC1 | 43.7% (inactive)
COc1cc(-c2noc(C[C@@H](NC(=O)OCc3ccccc3)C(C)C)n2)cc(OC)c1OC | 88.5% (inactive)
CC(=O)Nc1ccc(S(=O)(=O)N/N=C(\C)c2ccc(C)cc2C)cc1 | 112% (inactive)
COc1ncc(-c2ccc3nccc(C#CCN4CCN(S(C)(=O)=O)CC4)c3c2)cc1NS(=O)(=O)c1ccc(F)cc1F | -67% (active)
N#Cc1c(-c2ccccc2)nc(SCC(=O)N2CCN(c3ccccc3)CC2)[nH]c1=O | 106% (inactive)
COc1cc(/C=C\c2cc(OC)c(OC)c(OC)c2)cc(NS(=O)(=O)c2ccc(Cl)cc2)c1OC | 19.1% (inactive)
Cc1ccc(C(=O)Nc2ccccc2C(=O)N/N=C(\c2ccccc2)c2ccccn2)cc1 | -1.12% (active)
O=C(NNc1ccccc1)c1ncc[nH]1 | 75.6% (inactive)
O=C(Nc1nc2ccccc2s1)c1cc(-c2ccc(F)cc2)n2nc(-c3ccccc3)cc2n1 | 118% (inactive)
N/C(=N\OC(=O)c1ccccc1)C(Cc1ccccc1)C(=O)NOC(=O)c1ccccc1 (stereo not given) | 66.1% (inactive)
O=C1c2ccc3c4ccc5c6c(ccc(c7ccc(c2c37)C(=O)N1CCC[P+](c1ccccc1)(c1ccccc1)c1ccccc1)c64)C(=O)N(CCC[P+](c1ccccc1)(c1ccccc1)c1ccccc1)C5=O | -2.38% (active)
CCN1C(=O)N(CC)C2C1NN=c1s/c(=C\c3ccc[nH]3)c(=O)n12 (stereo not given) | 5.56% (active)
Cc1cn(-c2cc(NC(=O)c3cccc(C#Cc4cccc5[nH]nc(N)c45)c3)cc(C(F)(F)F)c2)cn1 | 67.7% (inactive)
COc1ccc(-c2nc3ccc(-c4nnc(SCC(=O)Nc5ccc(C(C)=O)cc5)o4)cc3[nH]2)cc1 | 109% (inactive)
CCOc1ccc(N2C(=O)CCSC2=S)cc1 | 97.1% (inactive)
COc1ccc(C2CC(c3ccccc3)=Nc3ccccc3S2)cc1 (stereo not given) | 102% (inactive)
CC(C)C1=NOC(=O)C1=Cc1cn(-c2ccccc2)nc1-c1ccc(Cl)cc1 | 86.7% (inactive)
Nc1nccc2c1ccn2-c1ccc(NC(=O)c2ccc(N3CCOCC3)c(C(F)(F)F)c2)cc1 | 27.6% (inactive)
